High-throughput results (PubChem BioAssay)
TGFb inhibitor – blocks TGF-b signaling. HepG2 CAGA-GFP TGF-b/SMAD3 reporter, GFP fluorescence, 18 h; TGF-beta stimulated, 500 pg/mL final. Potency, µM (series often up to 46.1 µM), for inactives: top-dose activity, negative = inhibition, hits mostly inhibitors. hit rate 1.2% among 410,000; note: % is set by controls: 0 for no effect and ±100 for the full control effect; nearly all actives have a fitted effect of over 65% in size
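HEPG2 CAGA-GFP cells (1000/well, DMEM with 1% FBS) were pre-incubated 2 h at 37 degrees C, given compound by pin tool, then stimulated with TGF-beta at 500 pg/mL final for 18 h before per-cell GFP fluorescence imaging.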
DT40 TDP1 CPT – DT40-hTDP1 cell growth loss with CPT; chicken DT40 Tdp1-/-;hTDP1 cells + 20 nM CPT, ATP luminescence, 48 h; Potency, µM (highest dose often 46.2 µM), for the others: top-dose activity change, negative = growth inhibition, hits mostly inhibitors; hit rate 12% among 420,000; AID 686979; note: % is set by controls: 0 for no effect and ±100 for the full control effect; nearly all actives have a fitted effect of over 55% in size
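Chicken DT40 Tdp1-/- cells complemented with human TDP1, 400 cells/well, exposed to compounds plus 20 nM camptothecin for at least 48 h at 37 C; viability read as ATP content by CellTiter-Glo luminescence.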
HT1080 IDH1KD tx – kills HT-1080 cells with IDH1 knockdown | HT-1080 IDH1 knockdown viability, ATP luminescence, 48 h | hit rate 2% among 360,000 | Potency, µM (top dose mostly 46.1 µM), without a hit: at the top dose activity, negative = toxicity, hits mostly cytotoxic;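 note: 0% = DMSO wells and -100% = cell-free medium wells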
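In this qHTS, HT-1080 cells depleted of IDH1 are exposed for 48 h at 37 °C to compound titrations. Toxicity is scored from CellTiter-Glo luminescence, with DMSO as full viability and medium alone as none.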
TDP1 cell noCPT – qHTS for Inhibitors of human tyrosyl-DNA phosphodiesterase 1 (TDP1): qHTS in cells in absence of CPT. AID 686978, 2013. DT40 Tdp1-/- hTDP1 cells, no CPT, ATP luminescence, 48 h. Potency, µM (top dose mostly 46.2 µM), for the others: top-dose activity change, negative = growth inhibition, hits mostly inhibitors. hit rate 15% among 420,000; note: % is set by controls: 0 for no effect and ±100 for the full control effect; nearly all actives have a fitted effect of over 55% in size
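Cells were dispensed at 400 per well, compounds added by pin tool, plates incubated ≥48 hr at 37 °C, then CellTiter-Glo added for 30 min at room temperature before luminescence reading. Line: DT40 Tdp1-/- complemented with hTDP1; camptothecin omitted.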
HepG2 tox – counter-screen for TGF-b inhibitors: cytotoxicity in HepG2 cells; HepG2 CAGA-GFP viability, ATP luminescence, 18 h; Potency, µM (top dose mostly 46.1 µM), for the others: at the top dose activity change, negative = cytotoxicity, most hits filed as cytotoxic; hit rate 0.76% among 410,000
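HepG2 CAGA-GFP cells (1000/well, DMEM with 1% FBS) received compound, then TGF-beta at 500 pg/mL final, and were incubated 18 hours at 37 degrees C. Viability was read by CellTiter-Glo luminescence. Media-only wells were set as complete cell-killing and DMSO as no toxicity.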
HT1080NT lethal – kills 2HG-producing HT-1080-NT fibrosarcoma cells; HT-1080-NT fibrosarcoma viability, CellTiter-Glo ATP luminescence, 48 h; Potency, µM (highest dose often 46.1 µM), for inactives: top-dose activity, negative = less viability, most hits filed as cytotoxic; hit rate 1.6% among 360,000; AID 686970;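 note: NT is the 2HG producing partner of a matched IDH1 knockdown line; 0% = DMSO-treated cells and -100% = media-only wells without cells; nearly all actives have a fitted effect of over 55% in size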
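HT-1080-NT; 750 cells/well; 5% FBS RPMI; 48 h compound, 37 degrees C; CellTiter-Glo luminescence; curve fitting and curve-class assignment.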
* hit, by the source's call; ? = inconclusive; . = no result given; [ ] = remark or other dose. Only some compounds are listed: those with a hit (about 17% of all), similar ones and a draw of the others. Calls come from the whole dose curve; as a rule, active = well fitted curve in the direction sought with a large enough effect; inconclusive = small, poorly fitted or top-dose-only effect, or another doubt; inactive = no such curve, though single readings can be large; an effect the other way counts as inactive or inconclusive. Potency is the fitted concentration of half-maximal effect.

SMILES | TGFb inhibitor | DT40 TDP1 CPT | HT1080 IDH1KD tx | TDP1 cell noCPT | HepG2 tox | HT1080NT lethal
O=C(CN1C(=O)NC2(CCOc3ccccc32)C1=O)NCc1ccccc1 (stereo not drawn) | 14% | 0% | -9% | 4% | -20% | 0%
COc1ccccc1NC(=O)NCCN1CCCCC1 | 6% | -1% | 8% | 6% | 3% | 10%
COc1ccc(N(C(=O)c2ccco2)C(C(=O)NC2CCCCC2)c2cccs2)cc1OC (stereo not drawn) | -3% | ? | -2% | ? | 1% | 1%
COc1ccc(OC)c(NC(=O)c2cc3c(=O)n4cccc(C)c4nc3n2C)c1 | -6% | 10µM* | . | 9.2µM* | -16% | .
CCC1C(=O)NCCN1Cc1ccc2c(c1)CN(Cc1cc(OC)ccc1OC)CCO2 (stereo not drawn) | . | -6%[9.04 µM] | . | ? | . | .
C/C(=N\NC(=O)c1cc(-c2ccco2)nc2ccccc12)c1cccnc1 | 11% | ? | ? | ? | -4% | -7%
Cn1c(=O)c2c(-c3ccccc3)n3c(c2n(C)c1=O)C(c1cccc([N+](=O)[O-])c1)Nc1ccccc1-3 (stereo not drawn) | -16% | 13µM* | . | ? | -22% | .
O=C(Nc1ccc(N2CCOCC2)cc1N1CCOCC1)c1ncoc1-c1cccc(F)c1 | 28% | ? | 20% | ? | 1% | 13%
Cc1cccc(N2CCN(C(=O)C3CC(=O)N(C4CCCC4)C3)CC2)c1C (stereo not drawn) | ? | 18µM* | -8% | 23µM* | -4% | 11%
CCC1(c2ccc(Cl)cc2)NC(=O)N(CC(=O)NC2CCCC(C)C2C)C1=O (stereo not drawn) | -31% | 23µM* | -28% | 26µM* | -4% | -27%
CC(=O)c1cc(-c2ccc(F)cc2)n(CC(=O)NCc2ccc(C)cc2)c1C | 0% | 16µM* | . | 8.2µM* | -3% | .
CCN(Cc1cc2ccccc2[nH]c1=O)S(=O)(=O)c1ccccc1 | -4% | -10% | 11% | -24% | -31% | 14%
CCn1ncc(CN2CCCC(C(=O)c3cccc(OC(C)C)c3)C2)c1C (stereo not drawn) | -23% | ? | 2% | ? | -25% | 8%
CCOC(=O)c1cc(-c2cccnc2)nn1-c1ccccc1C | 11% | ? | 0% | ? | -2% | 11%
C=Cc1ccc(Cn2c(C)c(C(=O)NCc3ccc4c(c3)OCCO4)sc2=O)cc1 | -10% | ? | -14% | 10µM* | -4% | -8%
CCCCNC(=S)NNC(=O)c1cccnc1 | -15% | -15% | 8% | -8% | -13% | 12%
CC1(C)CC(=O)C=C(NCC(O)c2ccccc2)C1 (stereo not drawn) | -8% | 4% | -3% | ? | 0% | -4%
Cn1nnc(NCc2cc(Br)ccc2OCc2ccccc2F)n1 | -3% | -29% | -8% | -10% | -10% | 0%
O=C(Nc1ccc(N2CCCC2)cc1)c1ccc(Br)o1 | -1% | ? | 12% | ? | 0% | 6%
CCCCN(CC)C(=O)CCCn1c(=O)c2cccn2c2ccccc21 | ? | ? | . | 21µM* | -17% | .
Cc1ccc(C2(C)NC(=O)N(CC(=O)NCc3cccc(Cl)c3)C2=O)cc1 (stereo not drawn) | ? | -4% | -2% | 7% | -5% | -1%
O=[N+]([O-])c1ccc(/C=N/NC(=S)Nc2ccc(Cl)cc2Cl)s1 | ? | 5.8µM* | ? | 5.2µM* | -59% | ?
CCN(CC)S(=O)(=O)c1ccc(C(=O)Nc2cccc(C)c2)cc1 | 43% | ? | -3% | -20% | 8% | -15%
CC1=NN(C(N)=S)C(=O)C1N=Nc1cccc([N+](=O)[O-])c1 (stereo not drawn) | 0% | ? | 23% | -13% | -13% | 15%
CCOc1ccc(C(=O)C2CCN(C(=O)c3ccccc3C(=O)O)CC2)cc1 | 6% | -7% | -7% | -6% | -15% | 11%
SMILES | TGFb inhibitor | DT40 TDP1 CPT | HT1080 IDH1KD tx | TDP1 cell noCPT | HepG2 tox | HT1080NT lethal
C[C@H](CN1CCCC1)C(=O)c1ccc(C(F)(F)F)cc1 | . | 6% | . | -4% | . | .
CCCNC(=O)C1(C)CCCN(Cc2csc3ccccc23)C1 (stereo not drawn) | -23% | ? | -26% | ? | -26% | -11%
CCOC(=O)/C=C/[C@H]1CCc2cccc(Cl)c2O1 | 1% | -17% | 8% | -2% | 10% | 10%
COC(=O)C[C@H]1C=C[C@@H](NC(=O)C2CC2)[C@@H](CO)O1 | . | 3% | 29% | 3% | . | 18%
N/C(=N\NS(=O)(=O)c1ccccc1C(F)(F)F)c1ccccn1 | 2% | 3% | -1% | -17% | 9% | 6%
N=c1c(S(=O)(=O)c2ccccc2)cc2c(=O)n3ccccc3nc2n1C1CCCCC1 | ? | 26µM* | ? | 15µM* | -5% | ?
Cc1ccc(C)c(N2N=C(C(=O)Nc3ccc(N4CCOCC4)cc3)CCC2=O)c1 | -11% | -23% | 6% | -23% | 0% | 7%
CN(C)c1ccc(/C=C/C(=O)c2ccc3c(c2)OCO3)cc1 | 22% | 23µM* | -14% | 16µM* | -8% | ?
CC(C)c1ccc(C2CC(c3ccc(Br)cc3)=NN2C(N)=S)cc1 (stereo not drawn) | ? | 15µM* | ? | 9.2µM* | -21% | -23%
Cc1ccc(CNC(=O)C(=O)NCC2CCCN2S(=O)(=O)c2cc(C)ccc2C)cc1 (stereo not drawn) | -17% | -7% | -14% | ? | -8% | -20%
CCOC(=O)N1CCN(c2ccc(S(=O)(=O)N3CCC(C)CC3)cc2[N+](=O)[O-])CC1 | ? | 21µM* | ? | 13µM* | -11% | -4%
Cc1ncc([N+](=O)[O-])n1CC(=O)Nc1ccccc1Cl | 0% | -4% | 9% | -12% | 6% | 2%
COc1ccc(C(=O)NC(=S)NNC(=O)c2cnccn2)cc1 | 3% | 21µM* | 2.9µM* | 21µM* | -29% | ?
O=C(c1ccc2c(c1)OCCO2)N(Cc1cccnc1)c1nc2c(F)cc(F)cc2s1 | ? | ? | . | ? | -20% | .
O=C(CC1C(=O)NCCN1CC1CCCCC1)NCc1cc(F)ccc1F (stereo not drawn) | ? | 23µM* | -8% | ? | -5% | -5%
